Rows were chosen to be rich in hits. Some 5.1% of all compounds tested hit in one or more screens of this group.
CRFR2-BP antag: CRF-BP/CRF-R2 complex antagonism; AID 588475; HEK293 CRF-R2/CRF-BP, CRF-induced calcium fluorescence; inhibition, % at 11.8 µM; 0.59% of 350,000 active;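 active = inhibition of the ligand-induced calcium signal above about 50% at the single tested concentration, limit read from the data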
MPTP block: inhibitors of mitochondrial permeability transition pore; isolated mouse mitochondria, Ca2+ swelling absorbance, 30 min; 1.4% of 360,000 active; AID 602449; inhibition, % at 10 µM;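 active = inhibition of 50% or more, scaled per plate between neutral and stimulator controls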;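 note: 0% = DMSO wells given calcium and 100% = 1 mM EGTA wells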
ANO1 activ: activates or potentiates the mouse TMEM16A chloride channel; B-score at 10 µM; Q8BHY3; HEK293 TMEM16A/YFP-H148Q/I152L, iodide quench fluorescence; active compounds read low; 0.3% of 340,000 active; AID 623877;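 active = fluorescence-ratio B-score plate-corrected deviation score at least 3 library SD below zero, with starting fluorescence score within 5 deviations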;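 note: channel opened by trigger with iodide after compound preincubation; score built on the fluorescence ratio of max minus min over baseline; more negative score means more quench and so TMEM16A activation or potentiation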
Target sequence (Q8BHY3 whole entry, looked up): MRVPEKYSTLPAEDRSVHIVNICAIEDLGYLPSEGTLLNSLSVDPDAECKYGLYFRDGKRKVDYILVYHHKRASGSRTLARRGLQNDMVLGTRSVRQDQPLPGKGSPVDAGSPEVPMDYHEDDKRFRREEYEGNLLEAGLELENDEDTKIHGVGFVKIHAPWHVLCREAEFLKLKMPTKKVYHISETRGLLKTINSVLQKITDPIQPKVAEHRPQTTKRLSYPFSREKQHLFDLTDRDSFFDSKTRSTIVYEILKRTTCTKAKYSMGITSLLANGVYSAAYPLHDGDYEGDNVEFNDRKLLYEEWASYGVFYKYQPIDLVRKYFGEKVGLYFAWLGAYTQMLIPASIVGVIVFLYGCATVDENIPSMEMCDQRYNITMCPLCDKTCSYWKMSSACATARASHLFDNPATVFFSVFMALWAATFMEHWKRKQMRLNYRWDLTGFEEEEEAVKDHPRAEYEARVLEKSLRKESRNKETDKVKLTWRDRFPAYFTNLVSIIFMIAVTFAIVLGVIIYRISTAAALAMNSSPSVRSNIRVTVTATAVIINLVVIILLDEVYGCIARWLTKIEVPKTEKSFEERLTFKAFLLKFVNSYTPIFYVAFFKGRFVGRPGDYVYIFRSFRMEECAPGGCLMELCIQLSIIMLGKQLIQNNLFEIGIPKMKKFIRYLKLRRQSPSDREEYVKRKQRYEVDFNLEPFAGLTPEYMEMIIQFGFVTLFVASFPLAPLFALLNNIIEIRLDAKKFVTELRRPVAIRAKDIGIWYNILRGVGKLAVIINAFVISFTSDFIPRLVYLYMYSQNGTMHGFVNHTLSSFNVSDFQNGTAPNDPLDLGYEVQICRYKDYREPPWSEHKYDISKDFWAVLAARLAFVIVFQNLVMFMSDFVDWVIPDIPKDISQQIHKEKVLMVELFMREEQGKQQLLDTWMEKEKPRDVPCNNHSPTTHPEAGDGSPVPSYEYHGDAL
GRIN3A LBD mod: NR3A (human) ligand-binding domain modulation; 2.5% of 340,000 active; AID 1259313; NR3A LBD differential scanning fluorimetry, Tm shift; 0% = protein alone, 100% = glycine-bound protein; Tm shift relative to glycine control, % at 25 µM;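 active = melting temperature shift of at least 10% of the positive control shift, at one fixed dose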
CRFBP-R2 agonist: CRF-BP/CRF-R2 complex agonism. activation, % at 13.2 µM. AID 588473. 0.46% of 350,000 active. HEK293 CRF-R2/CRF-BP, calcium dye fluorescence (FLIPR); percent of saturating CRF peptide response;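 active = activation of at least 50%, plus an integration ratio under a set limit after plate pattern correction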;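 note: plate controls were neutral control wells without compound for no effect and CRF at EC100 for full effect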
ANO1 block: inhibitors of mouse TMEM16A calcium-activated chloride channel | Q8BHY3 | HEK293 TMEM16A/YFP iodide influx fluorescence, ionomycin | normalized B-score (activity score, 25-100; higher = stronger inhibition) at 10 µM | 1.2% of 310,000 active;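 active = ratio plate-corrected score three or more library SD toward inhibition, starting fluorescence score within five deviations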;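 note: score derived from kinetic fluorescence span divided by baseline fluorescence per well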
The depositor's hits bear a star; i = inactive; / = no result given.

SMILES | CRFR2-BP antag | MPTP block | ANO1 activ | GRIN3A LBD mod | CRFBP-R2 agonist | ANO1 block
Cc1cc(Br)ccc1NC(=O)CNC(=O)CSc1nccn1C | -3 | 1 | i | -1 | 0 | /
O=C(c1ccc2ccccc2c1)N1CCN(Cc2ccccc2)CC1 | -4 | 0 | i | -1 | 0 | i
O=C(O)CSc1nnc(-c2ccc(S(=O)(=O)N3CCCC3)cc2)n1Cc1ccco1 | 7 | 0 | i | 2 | 1 | i
N#Cc1c(-c2ccc(F)cc2)cc(-c2ccccc2)nc1SCC(=O)NCC(=O)O | -11 | 2 | i | -3 | 62* | i
Cc1cccc(NC(=O)CSc2nnc(NC(=O)C3CC3)s2)c1C | 3 | -1 | i | -1 | 0 | i
Fc1ccccc1-c1nc(NCc2ccco2)c2ccccc2n1 | -19 | 5 | i | -6 | -1 | i
COc1ccc(CC(=O)OCCc2cc3cc(OC)c(OC)cc3c(=O)o2)cc1 | -8 | 0 | i | -2 | -1 | /
CCCC(=O)N1CCN(c2nc3c(OC)ccc(Cl)c3s2)CC1 | 3 | -1 | i | 0 | 0 | i
COc1ccc(Nc2nc(N)c([N+](=O)[O-])c(NC3CCCCC3)n2)cc1 | -57 | 3 | i | 11* | 4 | i
CC1CC(=O)c2ccccc2C1C (stereo unspecified) | -13 | 0 | i | -2 | 1 | /
CC(=O)Nc1ccc2nc(-c3ccc(Br)o3)[nH]c2c1 | 6 | -1 | i | 8 | 2 | i
CCCc1cc(=O)oc2c(CNc3ccc(OCC)cc3)c(O)ccc12 | 2 | 1 | i | 1 | 12 | i
Cc1ccc(N2C(=O)N(CC(=O)c3cc(C)ccc3C)C(=O)C2C)cc1 (stereo unspecified) | -9 | 3 | i | 13* | -1 | i
Cc1ccc(S(=O)(=O)Nc2nc(-c3ccc(F)cc3)cs2)cc1 | 32 | 14 | i | -4 | 0 | i
O=C(Nc1ccc(NC(=S)NC(=O)c2cccs2)cc1)c1ccco1 | -10 | 1 | i | 13* | -1 | i
Cc1ccc(S(=O)(=O)/N=C2/NC(=O)/C(=C\c3cc(Br)cc(Br)c3O)S2)cc1 | -77 | 0 | i | 6 | 77* | i
COC(=O)Nc1cccn(Cc2c(Cl)cccc2Cl)c1=O | 32 | 4 | i | -1 | 0 | i
Cn1nnc2cc(NC(=O)Nc3cccc(Cl)c3)ccc21 | 0 | 3 | i | 27* | 8 | i
COc1ccc([C@H]2N[C@]3(CCCN(Cc4cccn4C)C3=O)[C@H]3C(=O)N(Cc4ccccc4)C(=O)[C@@H]23)cc1 | 4 | 2 | / | / | -1 | /
C=C1C[C@H]2[C@@H]3C=C(C)C4=CC(=O)CC[C@]4(C)[C@H]3CC[C@]2(C)[C@@]1(OC(C)=O)C(C)=O | -12 | -2 | i | 1 | 0 | 100*
O=C(CSc1nc2ccccc2s1)Nc1ccc2c(c1)OCO2 | 15 | 14 | i | 14* | 1 | i
O=C(NC(=S)NCc1ccccc1)C1CCCCC1 | -12 | 3 | i | 18* | 4 | i
CCOc1ccc(C(=O)Nc2ccc(NC(=O)c3ccco3)c(Cl)c2)cc1Br | -5 | 4 | i | 40* | 0 | i
Cc1ccc(CCN2CC(C(=O)NCCCN3CCC(C)CC3)CC2=O)cc1 (stereo unspecified) | 2 | 0 | i | -2 | 0 | i
Cc1cccc2nnc(-c3ccccc3)n12 | -7 | -1 | i | 0 | 0 | /
SMILES | CRFR2-BP antag | MPTP block | ANO1 activ | GRIN3A LBD mod | CRFBP-R2 agonist | ANO1 block
COCCn1c(C)cc(C(=O)CSc2nc3ccccc3c(=O)n2Cc2ccco2)c1C | 7 | 2 | i | 12* | 0 | i
NC(=O)c1c(/N=C/c2cccnc2)sc2c1CCCC2 | -6 | -1 | i | 11* | 0 | i
O=C(NNC(=O)c1ccccc1F)c1ccc(Cl)c(S(=O)(=O)N2CCOCC2)c1 | -10 | 0 | i | 2 | -1 | /
CC(C)CCNC(=O)CN(Cc1ccco1)C(=O)CCC(=O)Nc1nccs1 | -2 | -2 | i | -1 | -1 | i
CC(=O)c1cc(NC(=O)c2ccc(C)cc2)c(=O)oc1/C=C/N(C)C | -83 | -4 | i | 1 | 123* | i
CCCN1CCN(C2CCCCC2NS(=O)(=O)c2ccc(Cl)cc2)CC1 (stereo unspecified) | 51* | 0 | i | 2 | 7 | i

Screens deposited in PubChem by several laboratories.
